# Assay outcomes: PubChem, several laboratories
# AGP1-GFP MLPCN – modulators of AGP1-GFP expression in yeast TOR pathway, primary screen, cell-based, multiplex flow cytometry, S. cerevisiae, MLPCN library. 3 h; GFP as percent of DMSO wells. GFP response vs DMSO, % at 10 µM. 320,000 tested, 0.02% active;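 active = GFP response relative to DMSO above a set limit, near screen average plus 3 SD, cut at about 150% in these data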;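 also: median GFP channel fluorescence of the gated AGP1 strain per well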
# RPL19A-GFP yeast – RPL19A-GFP expression modulators in yeast, primary screen, cell-based, S. cerevisiae, multiplex flow cytometry, MLPCN. percent response vs DMSO, % at 10 µM. S. cerevisiae RPL19A-GFP strain, 3 h; active compounds read low. 330,000 tested, 0.3% active. AID 2025, 2009;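 active = percent response vs DMSO below 50%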;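 also: median channel GFP fluorescence of the barcoded RPL19A-GFP strain; ratio of sample median GFP to plate DMSO average so 100% = DMSO; lower means less RPL19A-GFP as with rapamycin TOR inhibition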
# CIT2-GFP yeast – modulators of CIT2-GFP expression in yeast, primary screen, S. cerevisiae, GFP fusion, multiplex flow cytometry, MLPCN library; S. cerevisiae CIT2-GFP strain, 3 h; 100 means same as DMSO wells; GFP response vs DMSO, % at 10 µM; 320,000 tested, 0.065% active; AID 2029, 2009;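 active = GFP response relative to DMSO above a set limit, near the screen mean plus 3 SD, cut at about 150% in these data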;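 also: ratio of well median GFP fluorescence to mean of DMSO wells on the plate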
# MEP2-GFP yeast – modulators of MEP2-GFP levels in yeast, primary screen, S. cerevisiae, multiplex flow cytometry, MLPCN library; GFP response vs DMSO, % at 10 µM; S. cerevisiae MEP2-GFP strain, 3 h; 100% = DMSO control level; 330,000 tested, 0.51% active;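 active = GFP response versus DMSO above a set limit, roughly screen mean plus 3 SD, cut at about 180% in these data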;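 also: median GFP fluorescence of the barcode-gated MEP2-GFP cells per well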
# GASC-1 inh – inhibitors of GASC-1 histone demethylase, primary screen, biochemical, fluorescence, DELFIA europium. GST-JMJD2C(1-420) H3K9me3 demethylation. inhibition, % at 2.35 µM. 330,000 tested, 0.069% active;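 active = more than half of a compound's replicate wells show inhibition beyond 50%, single wells judged on their own value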;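 also: signal counts dimethyl H3K9 product captured on neutravidin plate; 0% = median of DMSO wells and 100% = 0.3 times that DMSO median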
# Target sequence (Q9H3R0 1-420 limits assumed): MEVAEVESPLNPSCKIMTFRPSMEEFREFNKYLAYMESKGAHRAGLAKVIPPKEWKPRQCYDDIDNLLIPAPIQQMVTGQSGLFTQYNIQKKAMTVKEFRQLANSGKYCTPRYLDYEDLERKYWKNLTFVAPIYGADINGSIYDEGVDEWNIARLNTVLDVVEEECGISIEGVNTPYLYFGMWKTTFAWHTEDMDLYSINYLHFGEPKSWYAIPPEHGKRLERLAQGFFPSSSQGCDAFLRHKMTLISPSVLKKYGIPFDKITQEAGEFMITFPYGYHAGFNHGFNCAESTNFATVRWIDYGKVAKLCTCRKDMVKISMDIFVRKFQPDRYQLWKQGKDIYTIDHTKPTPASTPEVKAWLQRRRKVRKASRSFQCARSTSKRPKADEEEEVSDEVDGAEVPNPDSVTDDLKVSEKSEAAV
# LAP4-GFP MLPCN – modulators of LAP4-GFP expression in yeast, primary screen, S. cerevisiae, multiplex flow cytometry, MLPCN library | 3 h; median GFP as percent of DMSO wells | GFP response vs DMSO, % at 10 µM | 320,000 tested, 0.34% active;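 active = GFP response vs DMSO above a set limit, about the screen mean plus 3 SD, cut at about 150% in these data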
# LAP4-GFP pick2 – LAP4-GFP expression modulators in yeast, confirmation, cell-based, second cherry pick, flow cytometry | shares compounds with LAP4-GFP MLPCN | 590 tested, 20% active | S. cerevisiae LAP4-GFP strain, 3 h | AID 2621, 2010 | GFP response vs DMSO, % at 10 µM;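 active = GFP signal as percent of the solvent control above about 150%, meaning raised reporter expression, limit read from the data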;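 also: ratio of well median GFP fluorescence to plate DMSO mean so 100% = DMSO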
# MEP2 cherry2 – modulators of MEP2-GFP levels in yeast, confirmation, S. cerevisiae, flow cytometry GFP, second cherry picks | shares compounds with LAP4-GFP MLPCN | S. cerevisiae MEP2-GFP strain, 3 h | GFP response vs DMSO, % at 10 µM | 590 tested, 10% active | AID 2622, 2010;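 active = GFP signal above 150% of the solvent control wells, that is a rise of more than half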;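 also: median channel GFP fluorescence of all gated yeast cells per well; ratio of median GFP to plate DMSO average so 100% = DMSO level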
# RPL19A GFP CP2 – RPL19A-GFP modulators in TOR pathway yeast, confirmation, cell-based, S. cerevisiae, flow cytometry, second cherry pick; 590 tested, 3% active; AID 2623, 2010; GFP response vs DMSO, % at 10 µM; S. cerevisiae RPL19A-GFP strain, 3 h; active compounds read low; 100% means same as DMSO wells; shares compounds with LAP4-GFP MLPCN;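 active = under 65% GFP response relative to DMSO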;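 also: median GFP channel fluorescence per well over the all cells gate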
# CIT2-GFP pick2 – modulators of CIT2-GFP expression in yeast, confirmation, flow cytometry, second cherry pick, single plex; shares compounds with LAP4-GFP MLPCN; S. cerevisiae CIT2-GFP strain, 3 h; DMSO control wells read 100%; GFP response vs DMSO, % at 10 µM; 590 tested, 8% active;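 active = GFP response vs DMSO above about 150%, limit read from the data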;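 also: median green fluorescence per well over all gated yeast cells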
# AGP1 GFP CP2 – AGP1-GFP expression modulators, hit retest, confirmation, cell-based, flow cytometry, S. cerevisiae, cherry pick set 2; shares compounds with LAP4-GFP MLPCN; S. cerevisiae AGP1-GFP strain, 3 h; percent response vs DMSO, % at 10 µM; 590 tested, under 10 active; AID 2643, 2010;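 active = over 150 percent of DMSO response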;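 also: median GFP channel fluorescence over all cells without mother daughter split; sample median GFP divided by mean DMSO control so 100% equals DMSO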
# s288c autofluor – compound autofluorescence in yeast s288c, dose response, artefact control for yeast TOR pathway GFP screen, s288c strain. shares compounds with LAP4-GFP MLPCN. fluorescence change (kMESF span) at 33 µM. 610 tested, under 10 active. S. cerevisiae s288c, 520 nm autofluorescence, flow cytometry, 3 h; active compounds read high; zero means same as solvent-only cells;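 active = fluorescence span over the dose series, or activity score, above about 33, limit read from the data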
# s288c autofl DR – autofluorescence of compounds in yeast s288c, dose response, artefact control for yeast TOR pathway GFP screen, primary hits, KU SAR, s288c parental. shares compounds with LAP4-GFP MLPCN. S. cerevisiae s288c parental, compound autofluorescence, flow cytometry, 3 h. AID 488829, 2010. 110 tested, under 10 active. fluorescence change (span) at 33 µM;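 active = fluorescence change span, or the activity score built from it, above 25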
# TORC1 bypass gr – wild-type yeast growth inhibition sparing TORC1 bypass cells, mechanism study for yeast TOR pathway GFP screen, BY4741 wild type, TORC1 bypass strain; 120 tested, under 10 active; shares compounds with LAP4-GFP MLPCN; S. cerevisiae BY4741 spot growth rating, 48-72 h; active compounds read low; AID 504456, 2011; growth rating (0-3) at 30 µM;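 active = growth rating at most 1 for wild type yeast while the TORC1 bypass strain still grows fully, rated 3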
# The depositor's hits bear a star; i = inactive; ? = inconclusive; · = no result shown; [ ] = remark or other dose. Most compounds without a hit are left out; they make up all but 0.97% or so of the library.
SMILES,AGP1-GFP MLPCN,RPL19A-GFP yeast,CIT2-GFP yeast,MEP2-GFP yeast,GASC-1 inh,LAP4-GFP MLPCN,LAP4-GFP pick2,MEP2 cherry2,RPL19A GFP CP2,CIT2-GFP pick2,AGP1 GFP CP2,s288c autofluor,others
Cc1ccc(/C=N/Nc2ncc(Cl)cc2Cl)s1,86,81,91,118,30,298*,·,·,·,·,·,0.41,
COc1cc(Cl)ccc1OCc1cc(C(=O)NCCCN2CCCC2=O)no1,88,95,97,98,-7,86,·,·,·,·,·,·,
Cc1ccc(C(=O)N/C(=C\c2cn(C)c3ccccc23)C(=O)NCCN2CCOCC2)cc1,?,34*[may fluoresce violet],?,231*[may fluoresce violet],111,63,·,·,·,·,·,·,
O=C(Nc1ccccc1Cl)C(Cl)C(=O)c1ccccc1 (centres undefined),·,·,·,·,·,·,110,98,104,111,99,·,
O=C(OCC(=O)N1CCN(C(=O)c2ccco2)CC1)c1cc(-c2ccc(Cl)c(Cl)c2Cl)nc2ccccc12,114,80,99,118,6,122,·,·,·,·,·,-0.3,
COCCNC(=O)c1cn(C)c2ccc(S(=O)(=O)N3CCCCC3)cc2c1=O,104,101,100,101,-3,102,·,·,·,·,·,·,
COc1cc(NC(=O)c2ccc(C)cc2)ccc1NC(=O)c1cc2ccccc2o1,34,92,76,168,10,84,·,·,·,·,·,0.1,
COc1ccc(S(=O)(=O)Nc2ccc(Nc3ccccc3)cc2)cc1,110,98,102,101,8,111,·,·,·,·,·,·,
COC(=O)C(Cc1ccc(O)cc1)NC(=O)C(C)NC(=O)c1ccc(C(C)(C)C)cc1 (centres undefined),78,?,91,77,66,72,·,·,·,·,·,·,
COC(=O)COC(=O)c1ccccc1NC(=O)c1ccccc1,90,97,102,104,2,98,·,·,·,·,·,·,
Cc1cc(C(=O)CN2CCN(CC(=O)Nc3ccc(F)cc3)CC2)c(C)n1C1CC1,96,92,90,98,-3,93,·,·,·,·,·,·,
COc1cccc(N2CCN(CC(=O)Nc3ccc(S(=O)(=O)N4CCCCCC4)cc3)CC2)c1,104,105,105,106,0,99,·,·,·,·,·,·,
Cc1cc(NC(=O)c2cccnc2Cl)ccc1NC(=O)c1cc2ccccc2o1,97,105,103,100,7,90,·,·,·,·,·,0.1,
CCOc1ccccc1NC(=O)NCc1ccccc1,103,101,94,101,-5,108,·,·,·,·,·,·,
COc1ccc(NC(=O)/C(=C\c2ccc(OC)c(OC)c2)NC(=O)c2ccco2)cc1,102,101,101,100,-3,95,·,·,·,·,·,·,
O=C(Nc1nc(-c2ccccn2)cs1)c1cc2ccccc2o1,17,73,108,122,1,155*,·,·,·,·,·,1.5,s288c autofl DR=1.3;TORC1 bypass gr=3
Cc1ccc(O)c(N=Nc2nccs2)c1,75,89,75,100,13,171*,227*,141,101,132,95,0.61,
Cc1cccc(NC(=O)C(C)C(=O)c2ccccc2)c1 (centres undefined),102,105,101,105,13,96,105,108,98,108,95,·,
Cc1cc(Nc2cc(-c3ccccc3)nc(NCc3ccccc3)n2)n[nH]1,·,·,·,·,·,·,·,·,·,·,·,·,TORC1 bypass gr=3
CC1CCCC(NC(=O)CN(C)CC(=O)Nc2cccc(F)c2)C1C (centres undefined),134,80,127,155,17,172*,99,100,100,97,99,·,
CC(=O)[C@]1(O)Cc2c(O)c3c(c(O)c2[C@@H](O[C@H]2C[C@H](N)[C@H](O)[C@H](C)O2)C1)C(=O)c1ccccc1C3=O,89,107,91,119,40,152*,151*,153*,111,140,108,2.7,
O=c1oc2cc(Oc3c([N+](=O)[O-])cc(C(F)(F)F)cc3[N+](=O)[O-])ccc2c2c1CCCC2,86,70,76,91,?,294*,·,·,·,·,·,0,
CN1C(=O)/C(=N\OC(=O)c2cccc3ccccc23)c2ccccc21,75,92,82,106,-7,207*,·,·,·,·,·,0.4,
COc1cc(OC)cc(C(=O)Nc2nc(CC(=O)NC(C)c3ccccc3)cs2)c1 (centres undefined),110,96,101,102,-4,111,·,·,·,·,·,·,
COc1cc2c(cc1OC)C(c1cc(Br)c(OC)c(OC)c1)CC(=O)N2 (centres undefined),101,102,105,105,-1,98,·,·,·,·,·,·,
Cc1ccc(S(=O)(=O)c2ccc([N+](=O)[O-])cn2)cc1,95,77,84,100,15,146,·,·,·,·,·,0.92,s288c autofl DR=0.57;TORC1 bypass gr=3
CN(C(=O)COC(=O)c1ccc(S(=O)(=O)N2CCOCC2)cc1)c1ccccc1,98,104,93,103,-1,99,·,·,·,·,·,·,
